Results as given in PubChem BioAssay.
Activity calls are given as the source filed them.

Columns and labels:
[1] = optical density shifts of acrAB sulA E. coli – strain DRC41, OD650, 48 h, E. coli filamentation inducer project, primary screen (AID 1152); conditions: higher = more signal, called active from +8 up or from −8 down;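 further: E. coli MC1000 strain DRC41 lacking acrAB efflux pump and sulA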
[2] = probe aLefty1 binding on compound microarray – biochemical, small-molecule microarray, 635/667 nm fluorescence, primary screen (AID 1153); conditions: higher = more signal;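 further: score merges spot fluorescence with signal-to-noise ratio from the scanned slide images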
[3] = plasmodial surface anion channel blockers, osmotic lysis – cell-based, P. falciparum Indochina, OD700, 1 h, primary screen (AID 1154); conditions: P. falciparum Indochina infected RBC osmotic lysis, higher = more signal, called active from +8 up or from −8 down
[4] = plasmodial surface anion channel blockers, osmotic lysis – cell-based, P. falciparum Indochina, OD700, 2 h, primary screen (AID 1155);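 further: lysis reports solute entry through the parasite surface anion channel PSAC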; conditions: P. falciparum Indochina infected erythrocytes, higher = more signal, called active from +8 up or from −8 down
[5] = changes in parasitized red cell lysis, either direction – P. falciparum Indochina, OD700, 3 h, PSAC antagonist project, primary screen (AID 1156); conditions: P. falciparum-infected erythrocytes, osmotic lysis, higher = more signal, called active from +8 up or from −8 down
[6] = plasmodial surface anion channel blockers, osmotic lysis – cell-based, P. falciparum Indochina, OD700, 18 h, primary screen (AID 1157); conditions: P. falciparum Indochina infected erythrocytes, osmotic lysis OD700, 18 h; higher = more signal, called active from +8 up or from −8 down
[7] = S6 kinase pathway phospho-S6 level changes – cell-based, A549, cytoblot, luminescence, serum-stimulated, primary screen (AID 1158); conditions: 5 h, higher = more signal;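 further: serum-stimulated A549 lung adenocarcinoma cells; signal is phosphorylated S6 detected by cytoblot immunostaining with HRP secondary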
[8] = molecular target: NADPH oxidase 2 (Homo sapiens) (UniProt P04839); test: compounds shifting NOX2 Amplex Red fluorescence – cell-based, HEK293-NOX2, PMA-stimulated, NOX inhibitor project, primary screen (AID 1159); conditions: 45 min, higher = more signal, called active from +8 up or from −8 down; further: test concentration not given here
Sequence of NADPH oxidase 2 (Homo sapiens) (P04839 whole entry, looked up): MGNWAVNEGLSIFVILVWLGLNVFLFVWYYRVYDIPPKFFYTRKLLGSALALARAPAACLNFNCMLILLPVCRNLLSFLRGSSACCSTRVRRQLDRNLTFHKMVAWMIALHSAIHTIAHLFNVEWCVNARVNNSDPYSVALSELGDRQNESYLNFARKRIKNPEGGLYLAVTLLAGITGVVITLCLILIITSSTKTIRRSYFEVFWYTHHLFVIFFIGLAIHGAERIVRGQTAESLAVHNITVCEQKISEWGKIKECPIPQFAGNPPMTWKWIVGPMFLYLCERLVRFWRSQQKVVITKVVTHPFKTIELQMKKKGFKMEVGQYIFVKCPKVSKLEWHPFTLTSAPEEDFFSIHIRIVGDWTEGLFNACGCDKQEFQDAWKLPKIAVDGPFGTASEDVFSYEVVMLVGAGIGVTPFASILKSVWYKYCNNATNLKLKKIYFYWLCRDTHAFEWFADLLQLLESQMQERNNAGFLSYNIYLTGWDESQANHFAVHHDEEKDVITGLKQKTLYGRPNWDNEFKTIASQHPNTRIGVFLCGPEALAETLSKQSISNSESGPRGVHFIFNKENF

[9] = molecular target: NADPH oxidase 4 (Homo sapiens) (UniProt Q9NPH5); test: compounds shifting NOX4 Amplex Red fluorescence – cell-based, HEK293-NOX4, tetracycline-induced, NOX inhibitor project, primary screen (AID 1160); conditions: HEK293-NOX4, Amplex Red H2O2 fluorescence, 45 min; higher = more signal, called active from +8 up or from −8 down
Sequence of NADPH oxidase 4 (Homo sapiens) (Q9NPH5 whole entry, looked up): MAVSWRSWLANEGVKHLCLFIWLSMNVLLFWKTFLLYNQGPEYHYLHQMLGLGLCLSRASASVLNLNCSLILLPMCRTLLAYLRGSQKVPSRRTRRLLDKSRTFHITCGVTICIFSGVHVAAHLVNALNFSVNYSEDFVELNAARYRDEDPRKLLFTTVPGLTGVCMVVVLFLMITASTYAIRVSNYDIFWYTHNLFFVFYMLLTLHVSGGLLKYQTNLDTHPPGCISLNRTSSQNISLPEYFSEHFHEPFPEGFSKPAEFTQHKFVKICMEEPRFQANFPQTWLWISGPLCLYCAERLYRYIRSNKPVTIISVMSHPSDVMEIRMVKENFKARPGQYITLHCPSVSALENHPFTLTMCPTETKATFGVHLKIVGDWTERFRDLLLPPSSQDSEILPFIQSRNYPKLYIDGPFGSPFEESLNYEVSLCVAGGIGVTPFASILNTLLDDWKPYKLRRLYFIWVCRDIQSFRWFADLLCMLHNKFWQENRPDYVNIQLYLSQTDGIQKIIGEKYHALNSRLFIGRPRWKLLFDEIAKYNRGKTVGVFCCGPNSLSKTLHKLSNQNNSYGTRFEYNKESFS

[10] = molecular target: NADPH oxidase 5 (Homo sapiens) (UniProt Q96PH1); test: compounds shifting NOX5 Amplex Red fluorescence – cell-based, HEK293-NOX5, NOX inhibitor project, primary screen (AID 1161); conditions: HEK293-NOX5, ionomycin, 45 min, higher = more signal
Sequence of NADPH oxidase 5 (Homo sapiens) (Q96PH1 whole entry, looked up): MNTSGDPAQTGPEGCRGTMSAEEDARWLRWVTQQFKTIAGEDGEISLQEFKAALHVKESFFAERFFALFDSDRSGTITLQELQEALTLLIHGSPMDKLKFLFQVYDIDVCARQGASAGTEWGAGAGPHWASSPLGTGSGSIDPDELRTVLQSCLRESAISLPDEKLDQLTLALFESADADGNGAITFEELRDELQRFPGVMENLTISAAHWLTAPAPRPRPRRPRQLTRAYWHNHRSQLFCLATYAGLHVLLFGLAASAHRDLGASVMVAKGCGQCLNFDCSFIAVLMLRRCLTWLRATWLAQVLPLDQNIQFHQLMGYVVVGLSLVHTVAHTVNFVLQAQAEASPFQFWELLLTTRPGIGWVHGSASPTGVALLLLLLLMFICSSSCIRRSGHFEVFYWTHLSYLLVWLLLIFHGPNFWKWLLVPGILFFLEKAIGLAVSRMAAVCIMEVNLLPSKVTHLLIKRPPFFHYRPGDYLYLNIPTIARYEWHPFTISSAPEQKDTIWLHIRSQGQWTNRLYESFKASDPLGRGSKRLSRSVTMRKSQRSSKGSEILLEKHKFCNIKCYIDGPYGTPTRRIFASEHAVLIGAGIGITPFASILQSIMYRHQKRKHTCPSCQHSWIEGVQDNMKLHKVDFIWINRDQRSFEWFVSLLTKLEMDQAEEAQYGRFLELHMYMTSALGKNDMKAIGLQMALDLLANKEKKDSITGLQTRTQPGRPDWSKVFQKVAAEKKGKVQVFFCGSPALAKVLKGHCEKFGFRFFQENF

Compound | z-score [1] | composite z-score [2] | z-score [3] | z-score [4] | z-score [5] | z-score [6] | z-score [7] | z-score [8] | z-score [9] | z-score [10]
[N-]=[N+]=Nc1ccccc1C[C@@]1(C(N)=O)N=C(c2ccc(OCCCO)cc2)O[C@@H]1c1ccccc1N=[N+]=[N-] | 0.587 (inactive) | 0.0211 | 30.4 (active) | 25.3 (active) | 2.63 (inactive) | 1.35 (inactive) | 2.05 | -0.0581 (inactive) | -1.11 (inactive) | -1.55
COc1cccc(C)c1NC(=O)O[C@H]1[C@H](OC(=O)Nc2ccccc2-c2ccccc2)[C@H](OC(=O)Nc2ccccc2-c2ccccc2)[C@@H](OC)O[C@@H]1CO | -0.0771 (inactive) | -0.017 | 1.57 (inactive) | 0.557 (inactive) | -0.299 (inactive) | 0.742 (inactive) | -0.319 | 0.224 (inactive) | -0.572 (inactive) | -0.507
C=C[C@@H](OC)[C@H](OC(=O)Nc1ccc(OC)cc1)c1ccc(O)c(F)c1 | 0.308 (inactive) | 0.0774 | 3.98 (inactive) | 0.517 (inactive) | 0.241 (inactive) | 0.475 (inactive) | -0.012 | -1.79 (inactive) | 0.787 (inactive) | 3.63
Cc1ccc(S[C@]2(C(=O)O)CC(=O)N(C3CCCCC3)[C@@H]2c2ccc(CO)cc2I)cc1 | 0.263 (inactive) | 0.32 | 9.32 (active) | 0.692 (inactive) | 0.796 (inactive) | 0.99 (inactive) | 0.0559 | 3.66 (inactive) | -2.04 (inactive) | -1.86
C=CCN1C(=O)[C@]2(CCC(=O)OC(C)(C)C)N=C(c3ccc(OCCCO)cc3)O[C@@H]2c2ccccc21 | 0.736 (inactive) | 0.576 | 34.1 (active) | 32.3 (active) | 2.29 (inactive) | 12.1 (active) | 0.708 | -2.67 (inactive) | 0.56 (inactive) | -0.299
CC1CC/C=C\[C@H]2OC34C=CCN(C(C)C)C(=O)[C@H]3N(CCO)C(=O)[C@@H]4C2C(=O)O1 (stereo not given in full) | 0.904 (inactive) | -0.101 | 0.158 (inactive) | 0.22 (inactive) | -0.285 (inactive) | 0.112 (inactive) | 1.86 | 2.21 (inactive) | -0.785 (inactive) | 2.03
CCCC=C(CCC)[C@@H](NS(=O)(=O)CC12CCC(CC1=O)C2(C)C)c1ccc(C(=O)OC)cc1 (stereo not given in full) | -0.645 (inactive) | 0.0345 | -0.777 (inactive) | -0.825 (inactive) | -0.399 (inactive) | -1.81 (inactive) | 0.922 | 0.219 (inactive) | 0.669 (inactive) | 2.48
COC(=O)C1=CC(CCCO)=CC(c2cccs2)N(Cc2cccc(OC(F)(F)F)c2)C=C1C(=O)OC (stereo not given) | -0.504 (inactive) | -0.126 | 4.92 (inactive) | 1.34 (inactive) | 0.87 (inactive) | 0.842 (inactive) | -0.344 | -0.244 (inactive) | -0.436 (inactive) | -0.0441
COCCCNC(=O)[C@@]1(CCC(=O)OC(C)(C)C)N=C(c2ccc(OCCCO)cc2)O[C@H]1c1ccccc1N=[N+]=[N-] | 1.15 (inactive) | 0.286 | 30.4 (active) | 29.3 (active) | 2.54 (inactive) | 2.43 (inactive) | -0.226 | -1.35 (inactive) | 0.197 (inactive) | -2.03
CCCCN1CC=CC23O[C@@H]4/C=C\CCC(C)OC(=O)C4[C@H]2C(=O)N(CCCO)[C@@H]3C1=O (stereo not given in full) | 0.323 (inactive) | 0.0494 | 0.591 (inactive) | -0.0611 (inactive) | -0.23 (inactive) | 0.408 (inactive) | -0.118 | 1.1 (inactive) | -1.84 (inactive) | 0.861
